Measured values: PubChem BioAssay
Potency and affinity values are given separately. Inconclusive results are not listed. The source made the active and inactive calls. Unless noted, no rule for the calls is given here.

Experiments:
[1] = cytotoxicity in PAX8-dependent RMG-1 cells, dose response, cell-based, cherry-pick (AID 687029;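 active = signal drop whose fitted half-maximal concentration is at most twice the top valid dose, in every test run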;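 also: cells exposed to compound for 96 hours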)
[2] = cytotoxicity in IOSE-T80 ovarian epithelial cells, dose response, selectivity assay for PAX8 inhibitor project, cell-based, cherry-pick (AID 687032;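 active = fitted half-maximal concentration for viability loss no higher than twice the top valid dose, in every repeat run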;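 also: cells exposed to compound for 96 h before reading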)
[3] = inhibitors of CMV-promoter luciferase reporter, dose response, counter-screen for Pax8 inhibitor project, cell-based, HEK293, luminescence, dry powder (AID 743020;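 active = signal-lowering compounds whose fitted half-maximal concentration is at or below twice the top tested dose in every run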;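 also: HEK293 cells stably expressing the CMV luciferase reporter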)
[4] = non-specific cell cytotoxicity, dose response, cytotoxicity control for PAX8 inhibitor project, plate reader, dry powder samples (AID 743021)
[5] = IGROV1 ovarian cancer cell cytotoxicity, dose response, PAX8 inhibitor project, plate reader, dry powder samples (AID 743043);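 also: more negative means fewer viable cells or more cytotoxicity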
[6] = IOSE-T80 ovarian epithelial cell cytotoxicity, dose response, cytotoxicity control for PAX8 inhibitor project, plate reader, dry powder samples (AID 743045);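 also: more negative values mean more cell killing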
[7] = A2780 ovarian cancer cell cytotoxicity, dose response, cytotoxicity control, plate reader, dry powder samples (AID 743046)
[8] = cytotoxicity in OVCAR8 ovarian cancer cells, dose response, PAX8 project, cell-based, plate reader, dry powder samples (AID 743197)

Measured: outcome

C[C@H]1CCCCO[C@H](CN(C)Cc2ccc(C(F)(F)F)cc2)[C@@H](C)CN([C@@H](C)CO)C(=O)c2cc(NS(=O)(=O)c3ccc(F)cc3)ccc2O1
not listed: [8]
inactive: all other assays above

C[C@@H]1CN([C@@H](C)CO)S(=O)(=O)c2ccc(C#Cc3ccccc3F)cc2O[C@@H]1CN(C)C(=O)c1ccc2c(c1)OCO2
not listed: [7] | [8]
inactive: all other assays above

CC(C)NC(=O)N(C)C[C@H]1OCCCC[C@@H](C)Oc2ccc(NC(=O)Nc3ccc(C(F)(F)F)cc3)cc2C(=O)N([C@@H](C)CO)C[C@H]1C
not listed: [8]
inactive: all other assays above

Cc1ccc(S(=O)(=O)Nc2ccc3c(c2)C(=O)N([C@H](C)CO)C[C@H](C)[C@@H](CN(C)S(=O)(=O)c2cccs2)OCCCC[C@H](C)O3)cc1
not listed: [7] | [8]
inactive: all other assays above

C[C@@H]1CN([C@H](C)CO)C(=O)c2cc(NS(=O)(=O)c3ccc(F)cc3)ccc2O[C@@H](C)CCCCO[C@@H]1CN(C)CC1CCCCC1
not listed: [7] | [8]
inactive: all other assays above

CC(=O)N1CCOc2ccc(S(=O)(=O)N3CCN(c4cccc(C(F)(F)F)c4)CC3)cc21
not listed: [7] | [8]
inactive: all other assays above

C[C@@H]1CCCCO[C@H](CN(C)CC2CCCCC2)[C@H](C)CN([C@@H](C)CO)C(=O)c2cc(NC(=O)Nc3ccccc3)ccc2O1
not listed: [8]
inactive: all other assays above

C[C@@H](O)C#Cc1ccc2c(c1)O[C@H](CN(C)Cc1ccc(-c3ccccc3)cc1)[C@@H](C)CN([C@@H](C)CO)S2(=O)=O
not listed: [8]
inactive: all other assays above

C[C@@H]1CCCCO[C@H](CN(C)S(=O)(=O)c2ccc(Cl)cc2)[C@@H](C)CN([C@@H](C)CO)C(=O)c2cc(NS(=O)(=O)c3ccc(F)cc3)ccc2O1
not listed: [7] | [8]
inactive: all other assays above

C[C@@H]1CCCCO[C@@H](CN(C)C(=O)Nc2ccc(C(F)(F)F)cc2)[C@H](C)CN([C@H](C)CO)C(=O)c2cc(NS(=O)(=O)c3ccc(F)cc3)ccc2O1
not listed: [8]
inactive: all other assays above

C[C@@H]1CCCCO[C@@H](CN(C)Cc2ccc(Cl)c(Cl)c2)[C@H](C)CN([C@H](C)CO)C(=O)c2cc(NC(=O)c3ccccc3)ccc2O1
not listed: [7] | [8]
inactive: all other assays above

C[C@@H]1CN([C@H](C)CO)C(=O)c2cc(NC(=O)Cc3ccccc3)ccc2O[C@@H](C)CCCCO[C@@H]1CN(C)Cc1ccc(C(F)(F)F)cc1
not listed: [8]
inactive: all other assays above

C[C@@H]1CCCCO[C@H](CN(C)C(=O)Nc2ccc(C(F)(F)F)cc2)[C@@H](C)CN([C@@H](C)CO)C(=O)c2cc(NC(=O)Nc3ccc(C(F)(F)F)cc3)ccc2O1
not listed: [8]
inactive: all other assays above

C[C@H](CO)N1C[C@H](C)[C@H](CN(C)Cc2ccc(C(F)(F)F)cc2)OCCCC[C@H](C)Oc2ccc(NC(=O)Nc3ccccc3)cc2C1=O
not listed: [7] | [8]
inactive: all other assays above

O=C(Nc1ccc(C(F)(F)F)cc1)Nc1ccc2c(c1)[C@@H]1C[C@H](CC(=O)N3CCc4ccccc4C3)O[C@H](CO)[C@@H]1O2
not listed: [8]
inactive: all other assays above

Cc1ccc(S(=O)(=O)Nc2ccc3c(c2)C(=O)N([C@H](C)CO)C[C@@H](C)[C@H](CN(C)C(=O)Nc2cccc4ccccc24)OCCCC[C@@H](C)O3)cc1
not listed: [8]
inactive: all other assays above

C[C@@H]1CN([C@H](C)CO)C(=O)c2cccc(NC(=O)Nc3cccc4ccccc34)c2O[C@@H]1CN(C)S(=O)(=O)c1ccc(Cl)cc1
not listed: [8]
inactive: all other assays above

COc1ccc(CN(C)C[C@@H]2OCCCC[C@H](C)Oc3ccc(NC(=O)Nc4ccc(C(F)(F)F)cc4)cc3C(=O)N([C@H](C)CO)C[C@@H]2C)cc1
inactive: all assays above

Cc1ccc(S(=O)(=O)N(C)C[C@H]2Oc3cc(C#Cc4ccncc4)ccc3S(=O)(=O)N([C@H](C)CO)C[C@H]2C)cc1
not listed: [8]
inactive: all other assays above

Cc1noc(C)c1S(=O)(=O)Nc1ccc2c(c1)C(=O)N([C@H](C)CO)C[C@@H](C)[C@H](CN(C)C(=O)Nc1ccc(C(F)(F)F)cc1)OCCCC[C@@H](C)O2
not listed: [8]
inactive: all other assays above

C[C@@H]1CCCCO[C@@H](CN(C)S(=O)(=O)c2ccc(F)cc2)[C@H](C)CN([C@H](C)CO)C(=O)c2cc(NS(=O)(=O)c3ccc(Cl)cc3)ccc2O1
not listed: [8]
inactive: all other assays above

C[C@@H]1CCCCO[C@H](CN(C)Cc2ccc(C(F)(F)F)cc2)[C@H](C)CN([C@@H](C)CO)C(=O)c2cc(NS(=O)(=O)c3ccc(Cl)cc3)ccc2O1
not listed: [8]
inactive: all other assays above

C[C@@H]1CN([C@H](C)CO)C(=O)CCCn2cc(nn2)CO[C@H]1CN(C)C(=O)Nc1ccc(-c2cccs2)cc1
not listed: [8]
inactive: all other assays above

C[C@@H]1CN([C@H](C)CO)C(=O)c2cc(NS(=O)(=O)c3cccs3)ccc2O[C@@H](C)CCCCO[C@@H]1CN(C)Cc1ccc(C(F)(F)F)cc1
inactive: all assays above

O=C(Nc1ccc(F)cc1)N1CC(=O)N2[C@@H](CO)[C@@H](c3ccc(C#Cc4ccc(F)cc4)cc3)[C@@H]2C1
not listed: [8]
inactive: all other assays above

C[C@H]1CCCCO[C@H](CN(C)S(=O)(=O)c2ccc(F)cc2)[C@@H](C)CN([C@@H](C)CO)C(=O)c2cc(NS(=O)(=O)c3ccc(Cl)cc3)ccc2O1
not listed: [8]
inactive: all other assays above

C[C@H]1CN([C@@H](C)CO)S(=O)(=O)c2ccc(C#Cc3ccc(F)cc3)cc2O[C@@H]1CN(C)C(=O)NC1CCCCC1
inactive: all assays above

C[C@H](CO)N1C[C@H](C)[C@H](CN(C)Cc2ccc(C(F)(F)F)cc2)OCCCC[C@H](C)Oc2ccc(NC(=O)NC3CCCCC3)cc2C1=O
not listed: [8]
inactive: all other assays above

COc1ccc2c3c(n(C)c2c1)[C@@H](CO)N(C(=O)Nc1ccc(F)cc1)CC31CCN(S(=O)(=O)c2cccc(C)c2)CC1
inactive: all assays above
